ELG1 DNA repair: inhibitors of ELG1-dependent DNA repair in HEK293T cells; HEK293T ELG1-luciferase reporter, luminescence, 16 h; DNA damage induced by 5-fluorouridine; Potency, µM (doses to about 46.1 µM), for inactives: top-dose activity change, negative = inhibition, usual class: inhibitors; 330,000 compounds, 2.3% hits; further: potency means the concentration at half of the fitted maximal effect; nearly all actives have a fitted effect of over 55% in size
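Luminescence from the luciferase reporter, measured 30 min after ONE-Glo reagent at room temperature, was the read-out. Beforehand, 2,000 cells per well were exposed for 16 hr at 37 °C to 5-fluorouridine together with compound or vehicle.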
RORg inh: inhibitors of mouse ROR gamma transcriptional activity; P51450; Drosophila S2 Gal4-RORgamma UAS-luciferase reporter, 20 h; Potency, µM (titrated, usually from 53.6 µM), for the others: at the top dose activity change, negative = inhibition, actives largely listed as inhibitors; 310,000 compounds, 5.4% hits; further: potency means the concentration at half of the fitted maximal effect; nearly all actives have a fitted effect of over 60% in size
Target sequence (P51450 whole entry, looked up, the tested form may be a part): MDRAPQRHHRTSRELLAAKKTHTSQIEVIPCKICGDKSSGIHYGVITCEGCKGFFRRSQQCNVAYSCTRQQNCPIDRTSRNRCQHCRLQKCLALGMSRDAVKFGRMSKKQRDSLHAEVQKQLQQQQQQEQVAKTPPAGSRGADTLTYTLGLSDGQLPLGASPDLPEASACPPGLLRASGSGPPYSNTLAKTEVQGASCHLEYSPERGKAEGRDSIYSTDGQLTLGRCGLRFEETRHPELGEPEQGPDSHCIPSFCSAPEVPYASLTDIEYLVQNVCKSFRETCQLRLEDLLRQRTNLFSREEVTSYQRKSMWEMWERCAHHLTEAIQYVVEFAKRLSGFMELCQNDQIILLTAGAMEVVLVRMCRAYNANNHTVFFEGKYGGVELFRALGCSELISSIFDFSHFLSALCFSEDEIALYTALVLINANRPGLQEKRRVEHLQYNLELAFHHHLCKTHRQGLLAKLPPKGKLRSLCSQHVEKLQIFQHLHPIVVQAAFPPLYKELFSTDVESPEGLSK
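Stable Schneider cell line, Gal4 DNA-binding domain fused to ROR gamma, UAS-luciferase. Cmpd 1 hr RT → CuSO4 700 uM final → 20 hr RT → luciferase reagent 10 min → luminescence.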
VP16 counter: inhibits Gal4-VP16 luciferase reporter, ROR gamma counter-screen; AID 2546; 310,000 compounds, 3.5% hits; Drosophila S2 Gal4-VP16 UAS-luciferase, luminescence, 20 h; Potency, µM (highest dose often 53.6 µM), without a hit: top-dose activity, negative = inhibition, usual class: inhibitors;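 further: Gal4-VP16 expression switched on by copper sulfate through the metallothionein promoter; potency means the concentration at half of the fitted maximal effect; nearly all actives have a fitted effect of over 50% in size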
TSHR antag: human thyrotropin receptor antagonism; activity change, negative = inhibition, % at 11.5 µM; TSHR-expressing cells, TSH-stimulated cAMP HTRF, 2 h; active compounds read low; AID 504810; 330,000 compounds, 0.2% hits;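 active means activity change below a set negative limit, meaning inhibition stronger than a set level, cut at about -70% in these data; inconclusive means activity change between two set negative limits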
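Inhibition of cAMP made by TSHR-expressing cells under TSH stimulation (4nM final, EC80; 2 h, 37 deg C) is quantified with a one-step lysis HTRF kit, anti-cAMP cryptate versus cAMP-d2.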
Coupling enz: inhibits coupling enzyme system, counter-screen for aldolase hits; coupling enzyme system counterscreen, AmpLite Red fluorescence; activity change, negative = inhibition, % at 58.2 µM, hits read low; 290,000 compounds, 0.67% hits; in the data active means activity change below about -30%
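Counterscreen of the coupled detection system alone, without aldolase: glyceraldehyde-3-phosphate coupling enzymes plus AmpLite Red readout. Compounds at 57.5 uM final, 10 min RT preincubation, 20 min RT reaction, fluorescence 525/598 nm.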
The depositor's hits bear a star; ? = inconclusive; . = not tested or not shown; [ ] = remark or other dose. Only some compounds are listed: those with a hit (about 8% of all), similar ones and a draw of the others. Unless noted, the call rests on the fitted dose curve; in most records, active means well fitted curve in the direction sought with a large enough effect; inconclusive means small, poorly fitted or top-dose-only effect, or another doubt; inactive means no such curve, though single readings can be large; an effect the other way counts as inactive or inconclusive. On the % scale 0 is the no-effect control and ±100 the full control effect.

SMILES	ELG1 DNA repair	RORg inh	VP16 counter	TSHR antag	Coupling enz
Cc1cc(N2CCN(c3nc4ccccc4s3)CC2)n2ncnc2n1	?	?	11.2µM*	-36.4	2.1
CCOc1ccc(NC(=O)c2c(NC(=O)CNCCN3CCOCC3)sc3c2CCC3)cc1	?	0.562µM*	0.1µM*	-1.6	-3.5
Cc1cccc(-c2n[nH]c(=S)n2C)c1	-4.5%	?	?	-3.8	0.6
O=c1[nH]c(=O)c2ccccc2o1	.	1.6%	2.2%	.	.
COc1cc(Cl)cc(/C=C/c2ccc3cccc(O)c3n2)c1OC	3.3%	5.01µM*	-10.4%	-3.7	-0.7
O=S(=O)(NCc1ccccc1)c1ccc(S(=O)(=O)N(Cc2ccccn2)C2CCCC2)cc1	20.6µM*	?	-10.0%	-18.3	-2.7
Cc1ccc2nc(SCC3CCCCO3)[nH]c2c1 (stereo unspecified)	?	5.62µM*	6.31µM*	-1.0	-0.5
C=CCSc1n[nH]c2nc3c(c(=O)n12)C1(CCCC1)Cc1ccccc1-3	-1.9%	5.62µM*	11.2µM*	-3.8	3.9
Cc1ccc(-c2csc3nc(SCC(=O)N(C)C)n(Cc4ccccc4)c(=O)c23)cc1	20.6µM*	-6.8%	-17.2%	-13.7	-1.2
Cc1ccc(OCCn2c(C3CC(=O)N(Cc4ccccc4)C3)nc3ccccc32)cc1 (stereo unspecified)	14.6µM*	?	?	-8.8	-3.4
COC(=O)c1ccc2c(c1)C(C)(C)C(/C=C/c1ccccc1O)=[N+]2C	6.51µM*	40.7%	-5.7%	20.0	5.6
CC(C)C[C@H](NC(=O)c1nc[nH]c1C(=O)NCC(=O)OCc1ccccc1)C(=O)OCc1ccccc1	?	-23.7%	?	-22.6	1.7
COc1ccc(C(=O)NCCc2ccc(F)cc2)cc1OC	?	22.0%	-13.0%	6.1	-0.8
COC(=O)c1ccccc1Nc1ccccc1	-0.7%	-13.2%	-9.9%	5.9	0.0
COc1ccc(Cl)cc1NC(=O)COC(=O)Cc1cc(OC)c(OC)c(OC)c1	-9.3%	.	.	-2.5	.
CC1=CC(C)(C)NC(=S)N1c1cccc2ccccc12	-9.1%	?	5.01µM*	-17.3	-3.3
COc1ccc(-n2ncc3c(NCCN4CCOCC4)ncnc32)cc1	?	2.7%	-13.6%	-3.6	5.9
COc1ccc(NS(=O)(=O)c2ccc(NC(C)=O)cc2)c(OC)c1	-9.4%	13.8%	1.5%	4.2	1.7
C[C@H]1Cc2c(COc3ccccc3)nc3c(c2CO1)CN(C(=O)Cc1cccs1)CC3	.	.	.	.	-0.5
CCN(CC(=O)Nc1c(F)cccc1F)C(=O)CCNC(=O)c1ccc([N+](=O)[O-])cc1	10.3%	.	.	2.5	.
N=c1c2c(-c3ccccc3)c(-c3ccccc3)n(Cc3ccccc3)c2ncn1CCCn1ccnc1	?	10µM*	10µM*	11.4	1.6
Cc1ccc(-c2nnc(Sc3nc4ccccc4o3)c3ccccc23)cc1	?	8.91µM*	?	-15.9	-2.6
O=C(NC1=NCCS1)c1sc2cc(Cl)cc(Cl)c2c1Cl	24.9%	6.31µM*	?	-7.1	2.3
CCc1ccccc1Nc1nc2ccccc2n1CC	17.3%	14.1µM*	?	3.9	1.0
CC1(c2nnc(-c3ccncc3)o2)CC(c2ccc([N+](=O)[O-])cc2)=NO1 (stereo unspecified)	20.6µM*	?	?	12.0	3.5
SMILES	ELG1 DNA repair	RORg inh	VP16 counter	TSHR antag	Coupling enz
Cc1ccc(C(C)NC(=O)C2CCCC2)c(C)c1 (stereo unspecified)	3.8%	7.5%	-9.8%	-15.2	0.7
CCOc1ccc(NC(=S)NC(=O)c2c(Cl)cnn2CC)c([N+](=O)[O-])c1	0.5%	7.94µM*	?	-6.2	-0.9
Cc1cc(C)c2nc(NC(=O)c3ccco3)sc2c1	?	4.47µM*	10µM*	-12.9	-3.5
CCC(=O)Nc1cccc(C(=O)/C=C/c2cc(Br)ccc2OC)c1	?	11.2µM*	?	-20.8	-0.1
COc1ccc(NC(=S)N(CCN2CCOCC2)Cc2ccccc2F)cc1	-0.1%	?	7.4%	-1.6	-0.4
COC(=O)Cc1cc(=O)n2[nH]c(C)c(-c3ccccc3)c2n1	10.9%	3.55µM*	3.98µM*	26.6	2.8
COc1ccc(CCNc2oc(Cc3cccc4ccccc34)nc2C#N)cc1OC	16.4µM*	-25.7%	-9.1%	-24.1	-5.3
CCC1=NN2C(=N)/C(=C\c3cccn3-c3ccc(Cl)cc3)C(=O)N=C2S1	?	?	-6.7%	-3.9	6.2
CC(C)Nc1oc(-c2ccccc2)nc1-c1cccc2ccccc12	.	0.4%	4.1%	.	1.5
O=C(Nc1nccs1)c1ccccn1	?	2.51µM*	12.6µM*	2.0	-2.8
CN(c1ccccc1)S(=O)(=O)c1cccc(C(=O)Nc2nccs2)c1	-12.9%	22.5%	?	-18.1	2.8
COc1cc(C(=O)NC(=S)Nc2ccc3c(c2)OCO3)cc(OC)c1OC	?	14.1µM*	?	0.0	1.4
COC(=O)Cc1ccc(NC(=O)c2ccc(C(C)(C)C)cc2)cc1	9.2µM*	1.58µM*	?	-21.7	-0.8
Cn1ccnc1/C(=N\NC(=O)c1ccccc1)c1cccc([N+](=O)[O-])c1	7.3%	-86.3%	-12.0%	1.9	2.3
Nc1c(-c2ccc(Cl)cc2)cnc2c(-c3ccccc3)cnn12	?	22.4µM*	-7.3%	0.4	0.2
CC(=O)N1c2ccccc2C2(O)N=C(C)SC12 (stereo unspecified)	-3.0%	7.94µM*	4.47µM*	-23.9	-9.2
NS(=O)(=O)c1ccc(CNC(=S)NC2CCCC2)cc1	-2.2%	2.5%	-10.1%	4.7	-0.3
CCOc1ccc(Br)cc1S(=O)(=O)NC1=NCCCCC1	-4.1%	.	.	-14.0	.
Cc1ccc(C)c(NC(=O)CN(C)C(=O)/C=C/c2ccco2)c1	8.9%	19.0%	11.3%	-1.6	-1.1
O=C(On1c(-c2ccccc2)nc2ccccc2c1=O)c1ccco1	.	11.2µM*	?	.	-3.2
COc1ccccc1OCCNC(=O)C(CCSC)NS(=O)(=O)c1ccccc1F (stereo unspecified)	11.2%	.	.	-7.3	.
Cc1ccc(C2=NNC3(CCOC(C)(C)C3)S2)cc1 (stereo unspecified)	?	5.62µM*	7.94µM*	6.0	-3.3
Cc1ccc(Cl)cc1NC(=O)CSC(N)=O	-15.8%	?	?	-2.5	0.6

Bioassay records deposited in PubChem BioAssay by National Center for Advancing Translational Sciences (NCATS).
